From PubChem BioAssay (Tox21) come the findings set out here.

Several values for one entry are separate records, joined by “and”; a condition that tells them apart may be missing. Identical values can stand only once. Inconclusive results are not listed. A call without a number means that no potency is given here. Activity calls are given as the source filed them. Calls follow the shape of the dose curve; as a rule, active = well fitted curve in the direction sought with a large enough effect in the repeat runs; inconclusive = weak or mixed curves; inactive = no such curve, though single readings can be large; an effect the other way counts as inactive or inconclusive.
Potency is read from the fitted curve at half-maximal effect.

One assay is described as follows: A CellTox Green Cytotoxicity Assay to monitor cytotoxicity in HepG2 cells - 8 hour (AID 1224890). Also: nearly all actives have a fitted effect of over 45% in size. The conditions noted are these: CellTox Green fluorescence; series mostly up to 76.8 µM. Summed up: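 Measurements at 0, 8, 16, 24, 32 and 40 h of treatment captured CellTox Green fluorescence in HepG2 cells that had been co-plated with reagent and preincubated 5 h at 37 C/5% CO2.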
As to `C[C@@H]1C[C@H]2[C@@H]3CCC4=CC(=O)C=C[C@]4(C)[C@@]3(Cl)[C@@H](O)C[C@]2(C)[C@@]1(OC(=O)c1ccco1)C(=O)CCl`, the Potency result was “inactive”.
Turning to `O=C(N/N=C/c1ccccc1O)c1ccncc1`, the Potency result was “inactive”.
On to `O=C(Nc1cccc([N+](=O)[O-])c1)c1cc2ccccc2cc1O`, for which the Potency entry is “inactive”.
Still for that read-out and setting: as for `C/C(=C(/OCCOc1ccc(Cl)cc1)c1ccc(Cl)cc1Cl)n1ccnc1`, the entry is “inactive”; as for `CN(C)c1ccc(C2(c3ccc(N(C)C)cc3)OC(=O)c3cc(N(C)C)ccc32)cc1`, “inactive”; as for `Cn1cc(C(=O)[C@@H]2CCc3nc[nH]c3C2)c2ccccc21`, “inactive”.
On the same count and under the same terms, as for `Clc1ccc(C(Cn2ccnc2)OCc2ccc(Sc3ccccc3)cc2)c(Cl)c1` (centres undefined), the entry is “inactive”.
Consider `NNc1nc(-c2ccc([N+](=O)[O-])cc2)cs1`, for which the Potency entry was “inactive”.
Same read-out and setting: as for `CCCCCOC(=O)CCCC`, the entry is “inactive”; as for `CCC(N)(CO)CO`, “inactive”.
Still for that read-out and setting: for `Cc1cccc(S(=O)(=O)O)c1C` the value was “inactive”.
Same read-out and setting: as for `CCCC1O[C@@H]2C[C@H]3[C@@H]4CCC5=CC(=O)C=C[C@]5(C)[C@H]4[C@@H](O)C[C@]3(C)[C@]2(C(=O)CO)O1` (some centres undefined), the entry is “inactive”; as for `C=CC(=O)OCC(CO)(COC(=O)C=C)COC(=O)C=C`, “inactive”.
For `O=C(NOCC1CC1)c1ccc(F)c(F)c1Nc1ccc(I)cc1Cl`, the Potency entry is “inactive”.
For the compound `Cc1ccc2oc(CN(Cc3ccccc3)C(=O)Nc3c(F)cc(F)cc3F)c(-c3ccc(Cl)cc3)c2c1`, the Potency entry is “inactive”.
Still for that read-out and setting: for `Cc1cc(C2CCCCC2)n(O)c(=O)c1` the value was “inactive”; for `Clc1ccc2n[nH]nc2c1`, “inactive”.
On the same count and under the same terms, as for `CC(=O)OCC(C)OC(C)=O` (centres undefined), the entry is “inactive”.
For the compound `C1CCCC1`, the Potency result is “inactive”.
Turning to `Nc1ccc2cc(S(=O)(=O)O)cc(O)c2c1N=Nc1ccccc1C(F)(F)F`, the Potency entry is “inactive”.
Same read-out and setting: as for `CSc1cnc(C)cn1`, the figure is 56.4 µM (active).
For the compound `CCN1/C(=C/C=C/c2sc3ccccc3[n+]2CC)Sc2ccccc21`, the cytotoxicity increase was -7.07% [at 15.8 µM] (inactive).
For the compound `CSc1ccc(/C=C2/C(C)=C(CC(=O)O)c3cc(F)ccc32)cc1`, the Potency result is “inactive”.
For the compound `CCN(CCC#N)c1ccc(N=Nc2c(Cl)cc([N+](=O)[O-])cc2Cl)cc1`, the Potency entry is “inactive”.
As to `CCOC(=O)/C=C(C)/C=C/C=C(C)/C=C/c1c(C)cc(OC)c(C)c1C`, the Potency result is “inactive”.
The same measure, in the same setting: for `Cc1onc(-c2c(Cl)cccc2Cl)c1C(=O)N[C@@H]1C(=O)N2[C@@H]1SC(C)(C)[C@@H]2C(=O)O` the value was “inactive”.
In the case of `CCN(Cc1cccnc1)C(=O)c1cccc(Cl)c1[C@]1(C)C(=O)N(Cc2ccc(OC)cc2OC)c2ccc(Cl)cc21`, the Potency entry is “inactive”.
`CC(C)(C)C(=O)OCOC(=O)[C@@H]1N2C(=O)[C@@H](NC(=O)[C@H](N)c3ccccc3)[C@H]2SC1(C)C`: the Potency result is “inactive”.
With `CCOC(=O)O[C@H](C)OC(=O)c1ccc2c(c1)cc(C(=O)NC1CCN(C(C)C)CC1)n2Cc1cc(-c2ccc(Cl)s2)on1`, the Potency is 18.2 µM (active).

A further assay can be described thus: qHTS assay to identify small molecule antagonists of the estrogen receptor alpha (ER-alpha) signaling pathway using the BG1 cell line in the presence of 0.1 nM 17-beta-estradiol - cell viability counter screen (AID 1259241). Also: nearly all actives have a fitted effect of over 40% in size. The note with it: VM7Luc4E2 (BG1) viability, CellTiter-Fluor protease, 22 h, 0.1 nM estradiol agonist added; series mostly up to 92.4 µM. The method in brief: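 The cell line endogenously expresses full-length ER-alpha and carries four EREs driving luciferase. Cells are cultured 5 days hormone-free, treated 22 hr with compounds and 0.1 nM estradiol, then viability is read by fluorescence.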
For orientation: Quantitative high-throughput screening tests each substance at several concentrations.
As to `NC(=O)NS(=O)(=O)c1ccc(N)cc1`, the Potency result is “inactive”.
Still for that read-out and setting: for `C[C@@H]1C[C@H]2[C@@H]3CCC4=CC(=O)C=C[C@]4(C)[C@@]3(Cl)[C@@H](O)C[C@]2(C)[C@@]1(OC(=O)c1ccco1)C(=O)CCl` the value was “inactive”.
On the same count and under the same terms, as for `O=C(N/N=C/c1ccccc1O)c1ccncc1`, the entry is “inactive”; as for `O=C(Nc1cccc([N+](=O)[O-])c1)c1cc2ccccc2cc1O`, “inactive”.
In the case of `C/C(=C(/OCCOc1ccc(Cl)cc1)c1ccc(Cl)cc1Cl)n1ccnc1`, the Potency entry is “inactive”.
Same read-out and setting: for `CN(C)c1ccc(C2(c3ccc(N(C)C)cc3)OC(=O)c3cc(N(C)C)ccc32)cc1` the value was “inactive”.
With `Cn1cc(C(=O)[C@@H]2CCc3nc[nH]c3C2)c2ccccc21`, the Potency entry is “inactive”.
Consider `Clc1ccc(C(Cn2ccnc2)OCc2ccc(Sc3ccccc3)cc2)c(Cl)c1` (centres undefined), for which the Potency entry was “inactive”.
On the same count and under the same terms, for `NNc1nc(-c2ccc([N+](=O)[O-])cc2)cs1` the value was 27.3 µM (active); for `CCCCCOC(=O)CCCC`, “inactive”; for `CC1=C(C(=O)OC(C)C)C(c2cccc([N+](=O)[O-])c2)C(C(=O)OC2CN(C(c3ccccc3)c3ccccc3)C2)=C(N)N1` (centres undefined), “inactive”.
On the same count and under the same terms, for `CCC(N)(CO)CO` the value was “inactive”.
In the case of `Cc1cccc(S(=O)(=O)O)c1C`, the Potency result was “inactive”.
As for `CCCC1O[C@@H]2C[C@H]3[C@@H]4CCC5=CC(=O)C=C[C@]5(C)[C@H]4[C@@H](O)C[C@]3(C)[C@]2(C(=O)CO)O1` (some centres undefined), the Potency result was “inactive”.
On the same count and under the same terms, as for `Nc1ccccc1O`, the figure is 53.8 µM (active); as for `C=CC(=O)OCC(CO)(COC(=O)C=C)COC(=O)C=C`, 15.4 µM (active) and 48.6 µM (active); as for `O=C(NOCC1CC1)c1ccc(F)c(F)c1Nc1ccc(I)cc1Cl`, “inactive”.
On to `Cc1ccc2oc(CN(Cc3ccccc3)C(=O)Nc3c(F)cc(F)cc3F)c(-c3ccc(Cl)cc3)c2c1`, for which the Potency result is “inactive”.
For the compound `Cc1cc(C2CCCCC2)n(O)c(=O)c1`, the Potency is 11.9 µM (active).
On the same count and under the same terms, as for `O=C(O)c1c(Cl)cccc1Cl`, the entry is “inactive”.
Still for that read-out and setting: as for `CN(C/C=C/C#CC(C)(C)C)Cc1cccc2ccccc12`, the entry is “inactive”; as for `Clc1ccc2n[nH]nc2c1`, “inactive”; as for `CC(=O)OCC(C)OC(C)=O` (centres undefined), “inactive”.
On to `CCN(C(=O)N(CC)c1ccccc1)c1ccccc1`, for which the Potency entry is “inactive”.
`C1CCCC1`: the Potency result was “inactive”.
Turning to `Nc1ccc2cc(S(=O)(=O)O)cc(O)c2c1N=Nc1ccccc1C(F)(F)F`, the Potency was 30.6 µM (active).
Still for that read-out and setting: as for `CSc1cnc(C)cn1`, the entry is “inactive”; as for `CCN1/C(=C/C=C/c2sc3ccccc3[n+]2CC)Sc2ccccc21`, 2.31 µM (active); as for `CSc1ccc(/C=C2/C(C)=C(CC(=O)O)c3cc(F)ccc32)cc1`, “inactive”.
For `Cc1ccc(-n2nc(C(C)(C)C)cc2NC(=O)Nc2ccc(OCCN3CCOCC3)c3ccccc23)cc1`, the Potency result is “inactive”.
Consider `CCOC(=O)/C=C(C)/C=C/C=C(C)/C=C/c1c(C)cc(OC)c(C)c1C`, for which the Potency result is “inactive”.
The same measure, in the same setting: as for `Cc1onc(-c2c(Cl)cccc2Cl)c1C(=O)N[C@@H]1C(=O)N2[C@@H]1SC(C)(C)[C@@H]2C(=O)O`, the entry is “inactive”.
On the same count and under the same terms, as for `CCN(Cc1cccnc1)C(=O)c1cccc(Cl)c1[C@]1(C)C(=O)N(Cc2ccc(OC)cc2OC)c2ccc(Cl)cc21`, the entry is “inactive”; as for `CC(C)(C)C(=O)OCOC(=O)[C@@H]1N2C(=O)[C@@H](NC(=O)[C@H](N)c3ccccc3)[C@H]2SC1(C)C`, “inactive”; as for `CCOC(=O)O[C@H](C)OC(=O)c1ccc2c(c1)cc(C(=O)NC1CCN(C(C)C)CC1)n2Cc1cc(-c2ccc(Cl)s2)on1`, 64.1 µM (active).
